Results reported in PubChem BioAssay (Tox21).
“And” between values parts separate entries of the source, which are not always exact repeats. Identical values can stand only once. Results filed as inconclusive are left out. A call without a number means that no potency is given here. The source holds several records for some structures; these can differ, active in one and inactive in another. The source made the active and inactive calls. The call rests on the fitted dose curve; in most records, active means well fitted curve in the direction sought with a large enough effect in the repeat runs; inconclusive means weak or mixed curves; inactive means no such curve, though single readings can be large; an effect the other way counts as inactive or inconclusive.

Columns and labels:
[1] = target: Cytochrome P450 2C9 (Homo sapiens) (UniProt P11712); assay: Cytochrome P450 Family 2 Subfamily C Member 9 (CYP2C9) small molecule antagonists: luciferase reporter qHTS assay (AID 1671198); settings: P450-Glo CYP2C9 enzyme assay, luciferin luminescence; series mostly up to 115 µM
Sequence of Cytochrome P450 2C9 (Homo sapiens) (P11712 whole entry, looked up): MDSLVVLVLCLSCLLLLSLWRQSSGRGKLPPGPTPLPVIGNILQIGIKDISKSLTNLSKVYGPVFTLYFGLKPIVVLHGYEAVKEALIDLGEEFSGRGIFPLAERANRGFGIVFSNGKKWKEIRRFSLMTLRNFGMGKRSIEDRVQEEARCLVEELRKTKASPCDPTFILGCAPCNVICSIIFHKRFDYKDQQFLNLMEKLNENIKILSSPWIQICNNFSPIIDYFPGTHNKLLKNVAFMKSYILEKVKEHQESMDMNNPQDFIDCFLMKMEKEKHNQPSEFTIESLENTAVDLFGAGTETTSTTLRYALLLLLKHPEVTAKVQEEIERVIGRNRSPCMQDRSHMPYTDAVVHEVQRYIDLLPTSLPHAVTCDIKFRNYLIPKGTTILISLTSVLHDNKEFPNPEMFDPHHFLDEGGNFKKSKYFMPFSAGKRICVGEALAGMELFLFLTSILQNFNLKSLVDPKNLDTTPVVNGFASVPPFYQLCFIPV
Method in brief: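 CYP2C9 activity was measured with a P450-Glo proluciferin substrate. Enzyme–substrate mix was held with compound for 10 min at room temperature, then NADPH regeneration solution was added for 1 h at 37C. Luciferin product was read as luminescence.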

[2] = target: Cytochrome P450 1A2 (Homo sapiens) (UniProt P05177); assay: Cytochrome P450 Family 1 Subfamily A Member 2 (CYP1A2) small molecule antagonists: luciferase reporter qHTS assay (AID 1671199); settings: P450-Glo CYP1A2 enzyme, luciferin luminescence, 1 h; series mostly up to 115 µM
Sequence of Cytochrome P450 1A2 (Homo sapiens) (P05177 whole entry, looked up): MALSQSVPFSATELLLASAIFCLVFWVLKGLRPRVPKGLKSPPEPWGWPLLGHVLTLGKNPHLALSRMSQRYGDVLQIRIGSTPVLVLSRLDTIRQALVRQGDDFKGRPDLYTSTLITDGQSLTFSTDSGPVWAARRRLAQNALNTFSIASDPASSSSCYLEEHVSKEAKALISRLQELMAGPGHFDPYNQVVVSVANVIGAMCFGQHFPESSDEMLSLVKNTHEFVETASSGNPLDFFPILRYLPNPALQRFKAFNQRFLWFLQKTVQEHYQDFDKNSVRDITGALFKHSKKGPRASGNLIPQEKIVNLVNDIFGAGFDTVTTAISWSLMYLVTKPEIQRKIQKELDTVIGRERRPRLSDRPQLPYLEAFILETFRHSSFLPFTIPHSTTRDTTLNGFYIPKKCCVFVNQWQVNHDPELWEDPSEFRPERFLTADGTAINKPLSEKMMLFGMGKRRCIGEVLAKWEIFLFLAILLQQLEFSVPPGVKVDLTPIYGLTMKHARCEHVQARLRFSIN
Method in brief: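 Quantitative high-throughput format using the P450-Glo CYP1A2 system. Reaction initiated by NADPH regeneration solution, 1 h at room temperature, then stopped with detection reagent; luminescence measured 20 min later.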

[3] = target: Voltage-gated inwardly rectifying potassium channel KCNH2 (Homo sapiens) (UniProt Q12809); assay: Human Ether-a-go-go-Related Gene (hERG) channel small molecule antagonists: fluorescence cell-based qHTS assay (AID 1671200); settings: hERG-U2OS cells, FluxOR thallium flux fluorescence; series mostly up to 76.8 µM
Sequence of Voltage-gated inwardly rectifying potassium channel KCNH2 (Homo sapiens) (Q12809 whole entry, looked up): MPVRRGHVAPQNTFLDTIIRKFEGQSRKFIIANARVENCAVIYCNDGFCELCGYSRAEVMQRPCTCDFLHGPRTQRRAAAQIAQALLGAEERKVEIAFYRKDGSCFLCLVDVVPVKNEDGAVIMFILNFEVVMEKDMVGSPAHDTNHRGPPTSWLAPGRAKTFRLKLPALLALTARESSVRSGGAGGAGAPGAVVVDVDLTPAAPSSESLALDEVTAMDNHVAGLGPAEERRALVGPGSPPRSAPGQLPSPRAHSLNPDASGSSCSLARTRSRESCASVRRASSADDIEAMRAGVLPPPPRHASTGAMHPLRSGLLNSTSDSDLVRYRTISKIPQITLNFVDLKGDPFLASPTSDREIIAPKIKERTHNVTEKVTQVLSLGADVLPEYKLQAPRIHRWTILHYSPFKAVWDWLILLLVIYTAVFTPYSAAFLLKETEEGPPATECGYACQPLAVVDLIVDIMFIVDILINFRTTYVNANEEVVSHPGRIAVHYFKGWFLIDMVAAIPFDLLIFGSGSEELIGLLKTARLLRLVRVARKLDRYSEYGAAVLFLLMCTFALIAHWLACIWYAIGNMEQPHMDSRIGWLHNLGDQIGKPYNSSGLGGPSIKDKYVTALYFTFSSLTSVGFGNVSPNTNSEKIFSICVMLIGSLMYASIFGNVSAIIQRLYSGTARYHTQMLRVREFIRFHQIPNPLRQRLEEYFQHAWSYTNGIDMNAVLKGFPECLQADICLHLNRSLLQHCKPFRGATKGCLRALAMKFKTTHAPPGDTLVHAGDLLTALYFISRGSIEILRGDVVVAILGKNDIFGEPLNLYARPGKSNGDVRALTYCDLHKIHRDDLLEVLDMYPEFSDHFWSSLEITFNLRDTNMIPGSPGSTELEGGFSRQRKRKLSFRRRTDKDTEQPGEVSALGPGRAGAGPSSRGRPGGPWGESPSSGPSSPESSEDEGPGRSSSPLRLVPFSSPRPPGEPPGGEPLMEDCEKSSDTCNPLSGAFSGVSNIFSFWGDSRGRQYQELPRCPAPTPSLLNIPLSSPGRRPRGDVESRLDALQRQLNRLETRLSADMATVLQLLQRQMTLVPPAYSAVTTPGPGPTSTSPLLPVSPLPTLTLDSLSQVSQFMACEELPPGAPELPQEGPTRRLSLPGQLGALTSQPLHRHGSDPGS
Method in brief: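 Measured: Tl+ flux via fluorescence (480/540 nm) in hERG-expressing U2OS cells after 1 h dye loading at room temperature.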

[4] = target: Cytochrome P450 3A4 (Homo sapiens) (UniProt P08684); assay: Cytochrome P450 Family 3 Subfamily A Member 4 (CYP3A4) small molecule antagonists: luciferase reporter qHTS assay (AID 1671201); settings: P450-Glo CYP3A4 enzyme, luciferin luminescence, 1 h; series mostly up to 115 µM
Sequence of Cytochrome P450 3A4 (Homo sapiens) (P08684 whole entry, looked up): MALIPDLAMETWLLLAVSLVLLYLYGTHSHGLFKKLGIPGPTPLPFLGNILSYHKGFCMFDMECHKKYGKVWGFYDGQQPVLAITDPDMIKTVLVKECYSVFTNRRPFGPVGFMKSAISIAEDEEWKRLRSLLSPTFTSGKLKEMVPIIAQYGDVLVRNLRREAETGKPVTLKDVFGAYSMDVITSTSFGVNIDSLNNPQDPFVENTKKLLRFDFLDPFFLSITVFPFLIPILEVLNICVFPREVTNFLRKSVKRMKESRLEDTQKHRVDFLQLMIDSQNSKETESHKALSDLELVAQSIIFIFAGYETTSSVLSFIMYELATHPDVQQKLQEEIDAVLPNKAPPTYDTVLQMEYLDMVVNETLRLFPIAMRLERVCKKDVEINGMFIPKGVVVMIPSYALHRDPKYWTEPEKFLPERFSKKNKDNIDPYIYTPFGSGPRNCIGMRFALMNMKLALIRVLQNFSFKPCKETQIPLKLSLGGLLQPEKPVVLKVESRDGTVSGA
Method in brief: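 Setup: enzyme-substrate mix, compound pin transfer, 10 min RT. Reaction: NADPH regeneration solution, 1 h RT. Readout: detection reagent stops turnover, luminescence measured after 20 min, expressed in relative luminescence units.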
Further: nearly all actives have a fitted effect of over 50% in size.
Potency means the concentration at half of the fitted maximal effect.

Row | Structure (SMILES) | Potency [1] | Potency [2] | Potency [3] | Potency [4]
1 | CCO[Si](CCCNC(N)=O)(OCC)OCC | inactive | inactive | inactive | inactive
2 | C=CCCCCCCCCCC | inactive | inactive | inactive | inactive
3 | COc1ccc2nc(N)sc2c1 | 39.9 µM (active) | 22.5 µM (active) and 31.7 µM (active) | inactive | –
4 | c1ccc2c(c1)[nH]c1ccccc12 | inactive | 2.21 µM (active) and 2.24 µM (active) | inactive | inactive
5 | CN(C)C | inactive | inactive | inactive | inactive
6 | CCCN1C=CN(C)C1 | inactive | inactive | inactive | inactive
7 | C1CN(SSN2CCOCC2)CCO1 | 39.5 µM (active) and 28.3 µM (active) | 62.6 µM (active) and 39.9 µM (active) | inactive | inactive
8 | NCCOCCO | inactive | inactive | inactive | inactive
9 | C=CN1CCCC1=O | inactive | inactive | inactive | inactive
10 | CC[C@]12CCCN3CCc4c(n(c5ccccc45)[C@@](O)(C(=O)OC)C1)[C@@H]32 | inactive | inactive | 692 nM (active) and 1.69 µM (active) | –
11 | CC(=O)O[C@]1(C(C)=O)CC[C@H]2[C@@H]3C=C(C)C4=CC(=O)CC[C@]4(C)[C@H]3CC[C@@]21C | 7.96 µM (active) and 8.71 µM (active) | inactive | inactive | inactive
12 | NCCN | inactive | inactive | inactive | 81.2 µM (active) and inactive
13 | C1COCCN1 | inactive | inactive | inactive | inactive
14 | O=Cc1ccccc1C=O | 35.6 µM (active) and inactive | 63.3 µM (active) and inactive | inactive | inactive
15 | Nc1cc(Cl)c(N)c(Cl)c1 | 15.8 µM (active) and 39.9 µM (active) | 15.8 µM (active) and 35.6 µM (active) | inactive | 3.14 µM (active) and 17.8 µM (active)
16 | CCCOCCO | inactive | inactive | inactive | inactive
17 | Cc1ccc(C(C)(C)C)cc1 | inactive | inactive | inactive | inactive
18 | COc1cc([C@H]2Oc3cc([C@H]4Oc5cc(O)cc(O)c5C(=O)[C@@H]4O)ccc3O[C@@H]2CO)ccc1O | 10 µM (active) and 8.71 µM (active) | 35.5 µM (active) and inactive | inactive | –
19 | C=CC(=O)OCCCC | inactive | inactive | inactive | inactive
20 | OC[C@@H](O)[C@@H](O[C@@H]1O[C@H](CO)[C@H](O)[C@H](O)[C@H]1O)[C@H](O)[C@@H](O)CO | inactive | 35.1 µM (active) and inactive | inactive | inactive
21 | Nc1cc([N+](=O)[O-])ccc1C(=O)O | inactive | inactive | inactive | inactive

Row | Structure (SMILES) | Potency [1] | Potency [2] | Potency [3] | Potency [4]
22 | CCCCCCCC/C=C\CCCCCCCC(=O)O | inactive | inactive | inactive | inactive
23 | CC(=O)[C@@]1(O)CC[C@H]2[C@@H]3C[C@H](C)C4=CC(=O)C=C[C@]4(C)[C@@]3(F)[C@@H](O)C[C@@]21C | 10 µM (active) and 6.92 µM (active) | inactive | inactive | –
24 | CC(=O)Oc1ccc(C(c2ccc(OC(C)=O)cc2)c2ccccn2)cc1 | 7.06 µM (active) and 12.3 µM (active) | inactive | inactive | inactive
25 | FC(F)(F)C(Cl)Br (stereo not given) | inactive | inactive | inactive | inactive
26 | IC(I)I | 35.5 µM (active) and 63.3 µM (active) | 25.2 µM (active) | inactive | –
27 | CC1(C)OC(=O)NC1=O | inactive | inactive | inactive | –
28 | Oc1ccc(C(c2ccc(O)cc2)C(Cl)(Cl)Cl)cc1 | 22.4 µM (active) and 12.6 µM (active) | inactive | inactive | 17.8 µM (active) and 20 µM (active)
29 | Cc1ccc([N+](=O)[O-])c(C)c1 | inactive | inactive | inactive | inactive
30 | CC1(C)NC(=O)N(c2ccc([N+](=O)[O-])c(C(F)(F)F)c2)C1=O | 10 µM (active) and 7.76 µM (active) | 11.2 µM (active) and 12.3 µM (active) | inactive | –
31 | CC(C)[C@@H]1CC[C@@H](C)CC1=O | inactive | 30.9 µM (active) | inactive | inactive
32 | Cc1ccc2c(c1)C(=O)OC2=O | inactive | inactive | inactive | inactive
33 | CCOC(=O)C(C)Oc1ccc(Oc2cnc3cc(Cl)ccc3n2)cc1 (stereo not given) | 23.6 µM (active) | 52.8 µM (active) | 15.9 µM (active) and 18.3 µM (active) | inactive
34 | CC(=O)OC(C)C | inactive | inactive | inactive | inactive
35 | Oc1c(Cl)ccc(Cl)c1Cl | 35.5 µM (active) and 35.6 µM (active) | 35.5 µM (active) and 35.6 µM (active) | inactive | inactive
36 | CCCCCCCCCCCCO | inactive and 22.2 µM (active) | inactive and 27.9 µM (active) | inactive | inactive
37 | CC(=O)Oc1c(C)c(C)c2c(c1C)CC[C@@](C)(CCC[C@H](C)CCC[C@H](C)CCCC(C)C)O2 | inactive | inactive | inactive | inactive
38 | Cc1ccc(S(=O)(=O)NCl)cc1 | inactive and 75.1 µM (active) | inactive and 75.1 µM (active) | inactive | inactive
39 | COCCOCCOCCO | inactive | inactive | inactive | inactive
40 | CC/C=C\C/C=C\C/C=C\CCCCCCCC(=O)O | 35.3 µM (active) and 39.9 µM (active) | inactive | inactive | inactive and 39.9 µM (active)
41 | OC[C@H]1O[C@@H]2O[C@H]3[C@H](O)[C@@H](O)[C@@H](O[C@H]4[C@H](O)[C@@H](O)[C@@H](O[C@H]5[C@H](O)[C@@H](O)[C@@H](O[C@H]6[C@H](O)[C@@H](O)[C@@H](O[C@H]7[C@H](O)[C@@H](O)[C@@H](O[C@H]1[C@H](O)[C@H]2O)O[C@@H]7CO)O[C@@H]6CO)O[C@@H]5CO)O[C@@H]4CO)O[C@@H]3CO | inactive and 3.76 µM (active) | inactive | inactive | inactive
42 | O=C(O)c1cc(=O)[nH]c(=O)[nH]1 | inactive | 40 µM (active) and inactive | inactive | inactive

Row | Structure (SMILES) | Potency [1] | Potency [2] | Potency [3] | Potency [4]
43 | Nc1ccc(N)c(Cl)c1 | 8.92 µM (active) and 8.94 µM (active) | 39.8 µM (active) and 35.6 µM (active) | inactive | 2.51 µM (active) and 5.64 µM (active)
44 | Cc1ccc(N)c([N+](=O)[O-])c1 | inactive | 15.7 µM (active) and 14.2 µM (active) | inactive | inactive
45 | COC(=O)CC(=O)OC | inactive | inactive | inactive | inactive and 63.3 µM (active)
46 | CC(=O)Nc1ccc2c(c1)Cc1cc(NC(C)=O)ccc1-2 | inactive | inactive | inactive | inactive
47 | CCCCCCCCCCC(CO)CCCCCCCC (stereo not given) | inactive | inactive | inactive | inactive
48 | c1ccc2c(c1)ccc1ncccc12 | inactive | 4.45 µM (active) and 7.1 µM (active) | inactive | 62.8 µM (active)
49 | Brc1nc2ccccc2s1 | inactive | 31.6 µM (active) and 14.2 µM (active) | inactive | inactive
50 | Nc1ccc2c(O)cc(S(=O)(=O)O)cc2c1 | 71 µM (active) | inactive | inactive | inactive
51 | C/C=C/C(=O)N(CC)c1ccccc1C | 39.9 µM (active) | 31.7 µM (active) and inactive | inactive | inactive
52 | C=CCOC(=O)C(=C)C | inactive | inactive | inactive | inactive
53 | Cc1ccc(C(C)(C)C)c(O)c1 | 34.4 µM (active) and 71 µM (active) | 71 µM (active) | inactive | inactive
54 | O=[Se](O)O | 7.11 µM (active) | inactive and 13.6 µM (active) | inactive | inactive
55 | C=C[Si](OCCOC)(OCCOC)OCCOC | inactive | inactive | inactive | 20.1 µM (active) and 31.7 µM (active)
56 | CC1=CC(C)(C)Nc2ccccc21 | 12.3 µM (active) | inactive | inactive | 2.75 µM (active)
57 | O=C(O)c1ccc(O)cc1 | inactive | inactive | inactive | inactive
58 | C[C@]12C=CC(=O)C=C1CC[C@H]1[C@@H]3C[C@@H](O)[C@](O)(C(=O)CO)[C@@]3(C)C[C@H](O)[C@@]12F | 20 µM (active) | inactive | inactive | inactive
59 | CCCCCCC(C)O (stereo not given) | inactive | inactive | inactive | inactive
60 | CC1(C)O[C@@H]2C[C@H]3[C@@H]4C[C@H](F)C5=CC(=O)C=C[C@]5(C)[C@@]4(F)[C@@H](O)C[C@]3(C)[C@]2(C(=O)CO)O1 | 39.9 µM (active) | inactive | inactive | 20 µM (active) and 3.89 µM (active)
61 | CCCCCC=O | inactive | inactive | inactive | inactive
62 | Cc1ccc(S(=O)(=O)O)cc1C | inactive | inactive | inactive | inactive
63 | CCC(=O)O[C@H]1[C@H](O[C@@H]2[C@@H](C)[C@H](O[C@H]3C[C@@](C)(OC)[C@@H](O)[C@H](C)O3)[C@@H](C)C(=O)O[C@H](CC)[C@@](C)(O)[C@H](O)[C@@H](C)C(=O)[C@H](C)C[C@@]2(C)O)O[C@H](C)C[C@@H]1N(C)C | 37.4 µM (active) and inactive | inactive | inactive | 265 nM (active) and 2.75 µM (active)
